# According to the supplement of paper PMC10849652:
# Of roughly 8,800 targets only a part is listed; those with a hit were picked by preference. About 0.5% of all pairs of compound and target were hits.
# Compound: CN1CC[C@H](c2c(O)cc(O)c3c(=O)cc(-c4ccccc4Cl)oc23)[C@H](O)C1 [alvocidib]
# Assay: log2 fold change, soluble protein after heating vs DMSO (PISA); higher = thermal stabilisation; K562 lysate, 10 uM; active = over 0.2 and 3.5 SD of the protein, either way, in both replicates (recomputed)
# How it was run: (§1)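 K562 pellets were dounce-homogenised in PBS pH 7.4 with 1 mM MgCl2, and the crude extract at 1 mg/mL protein was treated with 10 μM compound for 30 min. Aliquots were heated for 3 min across 48°C-58°C, pooled, and brought to 0.5% NP-40 at 4°C; soluble protein was the supernatant after 21,000xg for 90 min. Soluble protein was quantified by TMTpro 16plex LC-MS/MS with channel sums equalised, and reported as log2 fold change in thermal stability against DMSO controls, with values from duplicates.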
# UniProt Q96S99, sequence (Q96S99 whole entry, looked up): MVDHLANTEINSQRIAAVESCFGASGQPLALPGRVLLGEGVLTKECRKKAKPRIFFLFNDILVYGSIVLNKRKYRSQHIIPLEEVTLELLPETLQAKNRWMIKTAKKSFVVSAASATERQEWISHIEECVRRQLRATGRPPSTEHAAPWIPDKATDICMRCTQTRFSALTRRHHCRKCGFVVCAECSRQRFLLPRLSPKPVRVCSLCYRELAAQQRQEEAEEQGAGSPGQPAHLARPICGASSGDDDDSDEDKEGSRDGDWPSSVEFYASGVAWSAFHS
# UniProt Q15054, sequence (Q15054 whole entry, looked up): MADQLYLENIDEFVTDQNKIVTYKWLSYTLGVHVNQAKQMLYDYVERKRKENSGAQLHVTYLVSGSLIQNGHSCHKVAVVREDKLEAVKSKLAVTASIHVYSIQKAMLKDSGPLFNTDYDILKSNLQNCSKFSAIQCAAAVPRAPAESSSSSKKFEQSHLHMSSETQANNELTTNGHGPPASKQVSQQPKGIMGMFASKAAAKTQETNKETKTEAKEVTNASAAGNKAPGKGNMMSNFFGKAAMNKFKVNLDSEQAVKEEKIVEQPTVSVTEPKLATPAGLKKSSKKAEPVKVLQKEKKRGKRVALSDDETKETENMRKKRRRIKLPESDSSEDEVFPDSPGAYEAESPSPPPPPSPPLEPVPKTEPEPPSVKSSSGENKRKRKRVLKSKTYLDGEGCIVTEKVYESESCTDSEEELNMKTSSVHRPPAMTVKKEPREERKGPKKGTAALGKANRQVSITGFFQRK
# UniProt Q8N4L2, sequence (Q8N4L2 whole entry, looked up): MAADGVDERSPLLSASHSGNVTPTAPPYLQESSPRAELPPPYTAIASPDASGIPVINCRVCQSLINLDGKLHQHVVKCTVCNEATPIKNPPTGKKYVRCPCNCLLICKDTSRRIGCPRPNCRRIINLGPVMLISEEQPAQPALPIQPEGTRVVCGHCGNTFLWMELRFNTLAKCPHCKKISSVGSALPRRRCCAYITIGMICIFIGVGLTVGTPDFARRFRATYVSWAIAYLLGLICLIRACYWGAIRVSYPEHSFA
# UniProt P18031, sequence (P18031 whole entry, looked up): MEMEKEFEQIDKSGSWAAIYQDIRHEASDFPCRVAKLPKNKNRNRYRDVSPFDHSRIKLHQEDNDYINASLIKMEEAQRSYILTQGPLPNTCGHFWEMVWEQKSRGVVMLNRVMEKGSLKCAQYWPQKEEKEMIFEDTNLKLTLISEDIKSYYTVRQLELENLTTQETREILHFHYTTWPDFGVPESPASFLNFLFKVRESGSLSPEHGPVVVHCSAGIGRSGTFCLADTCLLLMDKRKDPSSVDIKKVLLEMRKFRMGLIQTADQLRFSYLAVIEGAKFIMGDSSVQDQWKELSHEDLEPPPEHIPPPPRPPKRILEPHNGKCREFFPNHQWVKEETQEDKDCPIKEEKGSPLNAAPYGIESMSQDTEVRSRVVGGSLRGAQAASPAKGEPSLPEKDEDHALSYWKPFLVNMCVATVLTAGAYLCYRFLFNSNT
# UniProt Q8IZ21, sequence (Q8IZ21 whole entry, looked up): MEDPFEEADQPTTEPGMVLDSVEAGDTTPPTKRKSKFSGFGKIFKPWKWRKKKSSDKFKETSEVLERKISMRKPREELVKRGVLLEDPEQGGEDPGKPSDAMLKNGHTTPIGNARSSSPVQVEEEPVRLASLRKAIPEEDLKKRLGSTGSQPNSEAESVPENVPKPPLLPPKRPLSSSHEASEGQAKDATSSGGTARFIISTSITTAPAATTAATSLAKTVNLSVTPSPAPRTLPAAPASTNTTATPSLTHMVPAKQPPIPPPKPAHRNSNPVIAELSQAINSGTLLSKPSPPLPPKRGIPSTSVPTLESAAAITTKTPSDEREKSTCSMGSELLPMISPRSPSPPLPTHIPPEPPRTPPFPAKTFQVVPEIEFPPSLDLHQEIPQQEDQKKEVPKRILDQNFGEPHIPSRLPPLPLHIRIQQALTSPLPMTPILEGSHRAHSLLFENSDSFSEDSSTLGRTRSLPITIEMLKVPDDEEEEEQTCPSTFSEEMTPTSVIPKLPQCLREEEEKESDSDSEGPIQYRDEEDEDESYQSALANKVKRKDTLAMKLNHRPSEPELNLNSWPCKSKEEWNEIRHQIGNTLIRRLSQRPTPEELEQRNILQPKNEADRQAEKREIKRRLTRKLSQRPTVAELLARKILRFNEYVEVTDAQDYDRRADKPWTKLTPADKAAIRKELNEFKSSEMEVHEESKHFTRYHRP
# UniProt Q13362, sequence (Q13362 whole entry, looked up): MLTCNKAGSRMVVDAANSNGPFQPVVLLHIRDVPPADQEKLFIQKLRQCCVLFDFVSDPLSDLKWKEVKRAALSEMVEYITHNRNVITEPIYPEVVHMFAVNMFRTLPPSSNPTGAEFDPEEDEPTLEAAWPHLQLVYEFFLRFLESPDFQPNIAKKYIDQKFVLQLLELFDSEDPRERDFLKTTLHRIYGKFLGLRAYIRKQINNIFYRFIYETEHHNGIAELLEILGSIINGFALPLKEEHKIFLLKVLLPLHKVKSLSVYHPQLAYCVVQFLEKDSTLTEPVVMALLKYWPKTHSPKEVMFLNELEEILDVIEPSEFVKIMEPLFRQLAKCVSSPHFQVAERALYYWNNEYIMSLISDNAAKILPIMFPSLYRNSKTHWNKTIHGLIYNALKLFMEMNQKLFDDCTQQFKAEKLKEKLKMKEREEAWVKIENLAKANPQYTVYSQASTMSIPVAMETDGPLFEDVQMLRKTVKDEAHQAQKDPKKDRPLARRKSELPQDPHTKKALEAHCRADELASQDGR
# UniProt O15031, sequence (O15031 whole entry, looked up): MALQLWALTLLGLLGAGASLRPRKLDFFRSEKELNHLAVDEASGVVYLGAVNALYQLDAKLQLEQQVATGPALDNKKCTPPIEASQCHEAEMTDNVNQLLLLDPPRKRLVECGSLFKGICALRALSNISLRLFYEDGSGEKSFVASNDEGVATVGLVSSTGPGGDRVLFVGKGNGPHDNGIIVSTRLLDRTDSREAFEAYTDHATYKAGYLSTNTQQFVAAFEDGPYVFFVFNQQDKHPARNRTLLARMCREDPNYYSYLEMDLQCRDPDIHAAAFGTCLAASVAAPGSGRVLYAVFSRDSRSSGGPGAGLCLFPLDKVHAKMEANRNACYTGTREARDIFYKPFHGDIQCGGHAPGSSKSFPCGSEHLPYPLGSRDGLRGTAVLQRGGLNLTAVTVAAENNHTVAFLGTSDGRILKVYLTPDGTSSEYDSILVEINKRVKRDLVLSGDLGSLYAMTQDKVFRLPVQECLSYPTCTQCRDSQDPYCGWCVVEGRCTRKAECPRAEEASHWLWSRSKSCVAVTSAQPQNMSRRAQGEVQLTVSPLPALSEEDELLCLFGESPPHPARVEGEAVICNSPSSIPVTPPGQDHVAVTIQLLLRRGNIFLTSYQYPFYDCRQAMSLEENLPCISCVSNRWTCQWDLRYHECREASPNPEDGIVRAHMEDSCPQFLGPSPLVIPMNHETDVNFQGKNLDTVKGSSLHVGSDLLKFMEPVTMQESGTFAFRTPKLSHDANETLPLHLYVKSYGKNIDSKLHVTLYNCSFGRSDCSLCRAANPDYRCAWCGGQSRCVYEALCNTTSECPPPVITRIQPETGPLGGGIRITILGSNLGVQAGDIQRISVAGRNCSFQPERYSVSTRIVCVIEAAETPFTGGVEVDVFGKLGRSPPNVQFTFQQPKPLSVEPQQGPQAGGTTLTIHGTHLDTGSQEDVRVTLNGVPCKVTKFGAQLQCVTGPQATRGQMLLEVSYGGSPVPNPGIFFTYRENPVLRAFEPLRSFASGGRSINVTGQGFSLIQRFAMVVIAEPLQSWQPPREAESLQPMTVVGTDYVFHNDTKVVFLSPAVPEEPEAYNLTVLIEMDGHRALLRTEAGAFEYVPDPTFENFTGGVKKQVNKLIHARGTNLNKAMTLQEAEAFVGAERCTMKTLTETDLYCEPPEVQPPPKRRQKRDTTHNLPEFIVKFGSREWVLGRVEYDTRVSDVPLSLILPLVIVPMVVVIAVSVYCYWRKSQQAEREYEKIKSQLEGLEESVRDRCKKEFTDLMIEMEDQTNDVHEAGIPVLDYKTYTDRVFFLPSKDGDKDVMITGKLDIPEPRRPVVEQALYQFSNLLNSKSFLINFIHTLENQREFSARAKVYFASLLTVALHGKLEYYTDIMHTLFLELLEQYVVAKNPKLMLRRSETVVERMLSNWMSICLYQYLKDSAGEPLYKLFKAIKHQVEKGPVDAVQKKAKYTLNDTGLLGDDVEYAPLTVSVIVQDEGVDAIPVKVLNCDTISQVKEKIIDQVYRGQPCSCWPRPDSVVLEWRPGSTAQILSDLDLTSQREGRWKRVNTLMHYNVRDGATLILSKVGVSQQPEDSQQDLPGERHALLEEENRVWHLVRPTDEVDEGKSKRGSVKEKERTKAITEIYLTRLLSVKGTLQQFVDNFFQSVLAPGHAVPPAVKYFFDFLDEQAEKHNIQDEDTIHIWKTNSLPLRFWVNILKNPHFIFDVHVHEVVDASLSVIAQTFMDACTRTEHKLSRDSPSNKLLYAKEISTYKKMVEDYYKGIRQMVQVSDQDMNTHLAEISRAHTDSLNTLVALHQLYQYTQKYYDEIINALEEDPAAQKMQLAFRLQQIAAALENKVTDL
# UniProt Q96CD2, sequence (Q96CD2 whole entry, looked up): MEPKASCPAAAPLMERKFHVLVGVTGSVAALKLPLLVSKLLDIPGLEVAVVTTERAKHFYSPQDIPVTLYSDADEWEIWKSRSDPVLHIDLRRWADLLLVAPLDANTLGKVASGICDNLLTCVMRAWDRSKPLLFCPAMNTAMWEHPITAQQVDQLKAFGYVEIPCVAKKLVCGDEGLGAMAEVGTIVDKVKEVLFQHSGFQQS
# UniProt Q8TCD6, sequence (Q8TCD6 whole entry, looked up): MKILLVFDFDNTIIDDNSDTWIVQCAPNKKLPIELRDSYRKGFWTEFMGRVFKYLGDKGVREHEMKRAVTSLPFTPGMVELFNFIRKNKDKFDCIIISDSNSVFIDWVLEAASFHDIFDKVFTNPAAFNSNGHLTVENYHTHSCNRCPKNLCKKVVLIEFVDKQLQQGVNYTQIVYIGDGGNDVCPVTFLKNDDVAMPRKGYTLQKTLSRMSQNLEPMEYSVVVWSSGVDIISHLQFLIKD
row,Target,log2 fold change
1,PUS1 (UniProt Q9Y606),-0.002 (inactive)
2,PTPN23 (UniProt Q9H3S7),-0.004 (inactive)
3,PDCD6IP (UniProt Q8WUM4),0.05 (inactive)
4,PMS2 (UniProt P54278),-0.001 (inactive)
5,PSTPIP2 (UniProt Q9H939),-0.006 (inactive)
6,PUM1 isoform 3 (UniProt Q14671),0.02 (inactive)
7,PICALM (UniProt Q13492),-0.021 (inactive)
8,PTPN1 (UniProt P18031),-0.002 (inactive)
9,PPP2R5C isoform 5 (UniProt Q13362),0.016 (inactive)
10,POLD3 (UniProt Q15054),0.041 (inactive)
11,PIP4K2A (UniProt P48426),0.279 (active)
12,PDS5A (UniProt Q29RF7),0.023 (inactive)
13,PFN1 (UniProt P07737),-0.002 (inactive)
14,PLXNB2 (UniProt O15031),0 (inactive)
15,PFAS (UniProt O15067),-0.015 (inactive)
16,PITRM1 isoform 2 (UniProt Q5JRX3),0.016 (inactive)
17,PPP1R8 (UniProt Q12972),-0.095 (inactive)
18,PLEKHF1 (UniProt Q96S99),-0.001 (inactive)
19,PRKACB isoform 2 (UniProt P22694),0.006 (inactive)
20,PIP4K2C (UniProt Q8TBX8),0.47 (active)

row,Target,log2 fold change
1,PDPK1 (UniProt O15530),0.009 (inactive)
2,PIK3C3 (UniProt Q8NEB9),-0.081 (inactive)
3,PHOSPHO2 (UniProt Q8TCD6),0.053 (inactive)
4,PFKP (UniProt Q01813),0.019 (inactive)
5,PHKG2 (UniProt P15735),0.107 (inactive)
6,PPCDC (UniProt Q96CD2),-0.08 (inactive)
7,PDE2A (UniProt O00408),0.038 (inactive)
8,PRKCB isoform 2 (UniProt P05771),-0.004 (inactive)
9,PIP4P2 (UniProt Q8N4L2),-0.03 (inactive)
10,PHKA1 (UniProt P46020),0.047 (inactive)
11,PIK3R2 (UniProt O00459),0.023 (inactive)
12,PSMB9 (UniProt P28065),-0.052 (inactive)
13,PHACTR4 isoform 2 (UniProt Q8IZ21),0.209 (inactive)
14,PI4K2A (UniProt Q9BTU6),-0.006 (inactive)
15,PDE4DIP isoform 4 (UniProt Q5VU43),-0.038 (inactive)
16,PDXDC1 (UniProt Q6P996),-0.005 (inactive)
17,PPIL2 (UniProt Q13356),-0.006 (inactive)
18,PRRC2A (UniProt P48634),-0.006 (inactive)
19,PCBP3 (UniProt P57721),-0.015 (inactive)

# Compound: CN1CCc2c(c3ccccc3n2Cc2ccc(C(=O)NO)cc2)C1 [Tubastatin A]
# Assay: as above
# How it was run: as §1
row,Target,log2 fold change
1,PUS1 (UniProt Q9Y606),-0.049 (inactive)
2,PTPN23 (UniProt Q9H3S7),-0.035 (inactive)
3,PDCD6IP (UniProt Q8WUM4),0 (inactive)
4,PMS2 (UniProt P54278),-0.129 (inactive)
5,PSTPIP2 (UniProt Q9H939),-0.04 (inactive)
6,PUM1 isoform 3 (UniProt Q14671),-0.033 (inactive)
7,PICALM (UniProt Q13492),0.029 (inactive)
8,PTPN1 (UniProt P18031),-0.048 (inactive)
9,PPP2R5C isoform 5 (UniProt Q13362),-0.018 (inactive)
10,POLD3 (UniProt Q15054),-0.032 (inactive)
11,PIP4K2A (UniProt P48426),-0.048 (inactive)
12,PDS5A (UniProt Q29RF7),-0.21 (inactive)
13,PFN1 (UniProt P07737),-0.01 (inactive)
14,PLXNB2 (UniProt O15031),0.015 (inactive)
15,PFAS (UniProt O15067),-0.01 (inactive)
16,PITRM1 isoform 2 (UniProt Q5JRX3),0.04 (inactive)
17,PPP1R8 (UniProt Q12972),0.028 (inactive)
18,PLEKHF1 (UniProt Q96S99),-0.051 (inactive)
19,PRKACB isoform 2 (UniProt P22694),0.003 (inactive)
20,PIP4K2C (UniProt Q8TBX8),0.022 (inactive)

row,Target,log2 fold change
1,PDPK1 (UniProt O15530),-0.121 (inactive)
2,PIK3C3 (UniProt Q8NEB9),0.02 (inactive)
3,PHOSPHO2 (UniProt Q8TCD6),-0.042 (inactive)
4,PFKP (UniProt Q01813),0.031 (inactive)
5,PHKG2 (UniProt P15735),-0.044 (inactive)
6,PPCDC (UniProt Q96CD2),0.034 (inactive)
7,PDE2A (UniProt O00408),0.275 (inactive)
8,PRKCB isoform 2 (UniProt P05771),0.054 (inactive)
9,PIP4P2 (UniProt Q8N4L2),0.038 (inactive)
10,PHKA1 (UniProt P46020),-0.073 (inactive)
11,PIK3R2 (UniProt O00459),-0.086 (inactive)
12,PSMB9 (UniProt P28065),0.076 (inactive)
13,PHACTR4 isoform 2 (UniProt Q8IZ21),0.016 (inactive)
14,PI4K2A (UniProt Q9BTU6),-0.037 (inactive)
15,PDE4DIP isoform 4 (UniProt Q5VU43),0.004 (inactive)
16,PDXDC1 (UniProt Q6P996),-0.065 (inactive)
17,PPIL2 (UniProt Q13356),-0.1 (inactive)
18,PRRC2A (UniProt P48634),-0.014 (inactive)
19,PCBP3 (UniProt P57721),0.005 (inactive)
